The text below walks through data of PubChem BioAssay (Tox21).

Records with an inconclusive call do not appear. The source made the active and inactive calls. Unless noted, calls follow the shape of the full dose curve.

Assay [1] can be described thus: Nuclear factor erythroid 2-related factor 2/antioxidant responsive element (Nrf2/ARE) small molecule agonists: qHTS cell viability counter screen in human keratinocytes (AID 1919968; active = well fitted curve in the direction sought with a large enough effect in the repeat runs; an effect the other way counts as inactive or inconclusive; also: nearly all actives have a fitted effect of over 55% in size). The method, boiled down:
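Viability counter-screen: KeratinoSens reporter cells, DMSO-delivered compounds, 23 h at 37 C, CellTiter-Fluor fluorescence.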

A short description of assay [2]: Nuclear factor erythroid 2-related factor 2/antioxidant responsive element (Nrf2/ARE) small molecule agonists: luciferase reporter gene qHTS assay in human keratinocytes (AID 1919969). Also: nearly all actives have a fitted effect of over 35% in size. Also: potency is read from the fitted curve at half-maximal effect.
Assay [3] concerns the target Gonadotropin-releasing hormone receptor (Homo sapiens) (UniProt P30968). As to the kind of experiment: Human gonadotropin-releasing hormone receptor (GnRHR) small molecule agonists, calcium flux assay in GnRHR-HEK293 cells (AID 1920063). Also: nearly all actives have a fitted effect of over 35% in size. Put shortly:
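Tox21-format agonist screen using human GnRHR-expressing HEK293 cells and a fluorescent calcium dye; kinetic 3-min fluorescence reading after compound addition, 15-point concentration series run in triplicate.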

The target in assay [4] is KiSS-1 receptor (Homo sapiens) (UniProt Q969F8). As to the kind of experiment: Human kisspeptin (KISS1R) small molecule agonists, calcium flux assay in KISS1R-HEK293 cells (AID 1920064; active = well fitted curve in the direction sought with a large enough effect in the repeat runs; an effect the other way counts as inactive or inconclusive). The method, boiled down:
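Intracellular calcium mobilization in KISS1R-HEK293 cells was recorded by fluorescence (Ex/Em 480/540) for 3 min following compound addition to cells pre-loaded 1 h with calcium dye.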
A general note: A change in cytosolic calcium serves as a functional read-out for many receptors and channels.

The nature of assay [5]: G protein-coupled receptor (GPCR) small molecule agonists, calcium flux assay: HEK293 wild type cell line counter screen (AID 1920065). Put shortly: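 In this agonist-mode screen, ATP is the positive control and DMSO the vehicle. Cells grow 18 h before a 1 h dye incubation at 37 C; signal is taken at Ex/Em 480/540 over 3 min.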
Assay [6] is described as follows: p53 small molecule agonists, cell-based qHTS assay with rat liver microsomes (AID 1963578). Put shortly: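 Agonist mode in p53RE-bla reporter cells, with compounds co-incubated 16 h at 37 C alongside 0.5 mg/mL rat liver microsomes and 0.5 mg/mL NADPH (final), followed by a 2 h LiveBLAzer detection step.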
The nature of assay [7]: p53 small molecule agonists, cell-based qHTS assay with human liver microsomes: qHTS cell viability counter screen (AID 1963579). Also: nearly all actives have a fitted effect of over 45% in size. Put shortly:
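Metabolically activated exposure: compounds, human liver microsomes and NADPH (0.5 mg/mL final apiece) were added to p53RE-bla cells seeded 5 h earlier, left 16 h at 37 C, and then assessed for viability by CellTiter-Glo luminescence.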

A short description of assay [8]: p53 small molecule agonists, cell-based qHTS assay with rat liver microsomes: qHTS cell viability counter screen (AID 1963580). Also: nearly all actives have a fitted effect of over 45% in size. Put shortly:
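p53RE-bla HCT-116 cells were exposed 16 h at 37 C to compounds with rat liver microsomes (0.5 mg/mL) and NADPH (0.5 mg/mL). Viability was measured in the same wells as ATP content by CellTiter-Glo luminescence.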
Background: Quantitative high-throughput screening tests each substance at several concentrations.

A short description of assay [9]: p53 small molecule agonists, cell-based qHTS assay: qHTS cell viability counter screen (AID 1963581). Also: nearly all actives have a fitted effect of over 45% in size. The method, boiled down:
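Compounds are pinned onto HCT-116 p53RE-bla cells and left 16 h at 37 C. Following the reporter FRET read, ATP is quantified by CellTiter-Glo luminescence after 30 min at room temperature.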

Assay [10] is described as follows: p53 small molecule agonists, cell-based qHTS assay (AID 1963582; active = well fitted activation curve with a large enough effect in the signal ratio in the repeat runs, not every such curve was filed as active; the % refers to the signal ratio). Put shortly:
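Agonist activity was scored from beta-lactamase FRET fluorescence in p53RE-bla cells treated 16 h at 37 C with compounds in DMSO, substrate incubation being 2 h at room temperature.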

Assay [11] addresses 5-hydroxytryptamine receptor 2A (Homo sapiens) (UniProt P28223). Kind of assay: 5-hydroxytryptamine receptor 2A (HTR2A) small molecule agonists, cell-based qHTS assay (AID 1963587). Also: nearly all actives have a fitted effect of over 30% in size. The method, boiled down:
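CHO cells stably expressing human HTR2A, plated 18 h, loaded with calcium dye 1 h at 37 C. Agonist mode: compounds added and intracellular calcium fluorescence recorded kinetically for 2 min at 1 sec intervals.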

In assay [12] the target is Muscarinic acetylcholine receptor M1 (Homo sapiens) (UniProt P11229). Kind of assay: Cholinergic receptor muscarinic 1 (CHRM1) small molecule agonists, cell-based qHTS assay (AID 1963589). Also: nearly all actives have a fitted effect of over 35% in size. The method, boiled down:
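Stable CHRM1-CHO cells (human receptor) were incubated 18 h, dye-loaded for 1 h at 37 C and exposed to test compounds for agonist activity, with calcium-dependent fluorescence followed kinetically.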

In assay [13] the target is Beta-2 adrenergic receptor (Homo sapiens) (UniProt P07550). As to the kind of experiment: Adrenergic beta2 receptor (ADRB2) small molecule antagonists, cell-based qHTS assay (AID 1963592). Also: nearly all actives have a fitted effect of over 50% in size. Also: potency is read from the fitted curve at half-maximal effect. Put shortly: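 Cells (CHO, stable ADRB2 overexpression) incubated 18-20hr at 37C; compounds added from DMSO; agonist mix (1nM isoproterenol, 100uM IBMX, 25uM Ro-20-1724) added; 0.5hr RT; d2-cAMP and anti-cAMP-cryptate added; 1hr RT; 665/615 nm read.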

The target in assay [14] is D(2) dopamine receptor (Homo sapiens) (UniProt P14416). As to the kind of experiment: Dopamine D2 receptor (DRD2) small molecule agonists, cell-based qHTS assay (AID 1963594). Also: nearly all actives have a fitted effect of over 35% in size. The method, boiled down: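 HEK293 cells stably expressing human DRD2, pre-treated with PDE inhibitor Ro20-1724 (0.1 mM final) and compound 10 min at room temperature, then stimulated with NKH477 (200nM […]) for 30 min. cAMP read by HTRF (665/620 nm).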

Assay [15] has as its target Muscarinic acetylcholine receptor M1 (Homo sapiens) (UniProt P11229). Kind of assay: Cholinergic receptor muscarinic 1 (CHRM1) small molecule antagonists, cell-based qHTS assay (AID 1963588). Also: nearly all actives have a fitted effect of over 40% in size. Put shortly: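 CHRM1-CHO calcium-flux assay, antagonist mode. Cells were seeded 18 h, dye-loaded 1 h at 37 C and given compound for 5 min at RT, then acetylcholine was added at 50nM. FDSS fluorescence was read 3 min; 15 concentrations, three runs.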

Assay [16] is described as follows: cAMP Responsive Elements (CRE) small molecule agonists, cell-based qHTS assay (AID 1963590). The method, boiled down: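 FRET-based beta-lactamase readout (LiveBLAzer B/G, 2 h RT) quantified CRE activation in HEK 293T CRE-bla cells after 3 h treatment with DMSO-dissolved compounds.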
The nature of assay [17]: cAMP Responsive Elements (CRE) small molecule antagonists, cell-based qHTS assay (AID 1963591; active = well fitted inhibition curve with a large enough effect in the signal ratio in the repeat runs, not every such curve was filed as active; the % refers to the signal ratio). The method, boiled down:
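qHTS in CRE-bla HEK 293T cells: compound in DMSO, then 0.25 uM NKH477 (final), 3 h at 37 °C/5% CO2; beta-lactamase FRET read-out after 2 h substrate incubation.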

The target of assay [18] is D(2) dopamine receptor (Homo sapiens) (UniProt P14416). Kind of assay: Dopamine D2 receptor (DRD2) small molecule antagonists, cell-based qHTS assay (AID 1963595; active = well fitted inhibition curve with a large enough effect in the signal ratio in the repeat runs, with a control signal flat; the % refers to the signal ratio). The method, boiled down:
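Stable D2 receptor HEK293 line, 24 h after seeding. Compound preincubated 10 min, then quinpirole (12 nM) with forskolin analogue NKH477 (200 nM), 30 min, room temperature. Detection by time-resolved FRET of cAMP.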

In assay [19] the target is 5-hydroxytryptamine receptor 2A (Homo sapiens) (UniProt P28223). As to the kind of experiment: 5-hydroxytryptamine receptor 2A (HTR2A) small molecule antagonists, cell-based qHTS assay (AID 1963586). Also: nearly all actives have a fitted effect of over 45% in size. The method, boiled down: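 Antagonist-mode intracellular calcium assay: DOI (4 nM) added after 5 min compound pre-incubation at room temperature to dye-loaded HTR2A-CHO cells. Fluorescence followed for 3 min, sampled every second.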

Assay [20] has as its target Beta-2 adrenergic receptor (Homo sapiens) (UniProt P07550). Kind of assay: Adrenergic beta2 receptor (ADRB2) small molecule agonists, cell-based qHTS assay (AID 1963593).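 Also: CHO cells stably overexpressing human ADRB2.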 The method, boiled down:
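CHO cells stably over-expressing ADRB2 were plated overnight at 37C, then dosed with compounds plus a stimulation mix containing 100uM IBMX and 25uM Ro-20-1724 for 0.5hr at room temperature. cAMP was measured by HTRF competition, 1hr.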

Chain of D(2) dopamine receptor (Homo sapiens) (P14416 whole entry, looked up): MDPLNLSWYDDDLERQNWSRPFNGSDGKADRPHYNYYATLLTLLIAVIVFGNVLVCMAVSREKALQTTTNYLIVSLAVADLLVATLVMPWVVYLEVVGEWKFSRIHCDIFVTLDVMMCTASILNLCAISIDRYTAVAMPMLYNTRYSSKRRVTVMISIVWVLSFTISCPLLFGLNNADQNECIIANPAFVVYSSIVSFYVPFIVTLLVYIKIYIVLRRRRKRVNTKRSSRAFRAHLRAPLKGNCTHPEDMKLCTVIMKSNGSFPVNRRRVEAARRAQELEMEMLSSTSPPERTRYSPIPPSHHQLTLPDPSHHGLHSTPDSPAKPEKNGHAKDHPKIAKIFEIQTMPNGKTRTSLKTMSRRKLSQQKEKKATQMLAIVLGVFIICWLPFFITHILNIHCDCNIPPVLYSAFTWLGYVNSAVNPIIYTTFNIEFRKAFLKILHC
Chain of Beta-2 adrenergic receptor (Homo sapiens) (P07550 whole entry, looked up): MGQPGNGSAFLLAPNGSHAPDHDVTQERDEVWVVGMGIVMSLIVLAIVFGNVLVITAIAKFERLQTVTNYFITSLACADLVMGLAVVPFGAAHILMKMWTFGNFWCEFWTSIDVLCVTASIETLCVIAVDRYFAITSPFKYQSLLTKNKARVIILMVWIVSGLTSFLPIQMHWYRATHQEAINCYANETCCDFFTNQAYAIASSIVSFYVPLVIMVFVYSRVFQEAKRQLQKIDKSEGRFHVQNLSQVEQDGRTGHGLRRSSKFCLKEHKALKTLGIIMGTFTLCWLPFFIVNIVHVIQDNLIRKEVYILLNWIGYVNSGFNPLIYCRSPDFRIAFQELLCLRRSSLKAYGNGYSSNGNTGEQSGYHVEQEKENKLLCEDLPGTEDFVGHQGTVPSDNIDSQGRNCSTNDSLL
Chain of KiSS-1 receptor (Homo sapiens) (Q969F8 whole entry, looked up): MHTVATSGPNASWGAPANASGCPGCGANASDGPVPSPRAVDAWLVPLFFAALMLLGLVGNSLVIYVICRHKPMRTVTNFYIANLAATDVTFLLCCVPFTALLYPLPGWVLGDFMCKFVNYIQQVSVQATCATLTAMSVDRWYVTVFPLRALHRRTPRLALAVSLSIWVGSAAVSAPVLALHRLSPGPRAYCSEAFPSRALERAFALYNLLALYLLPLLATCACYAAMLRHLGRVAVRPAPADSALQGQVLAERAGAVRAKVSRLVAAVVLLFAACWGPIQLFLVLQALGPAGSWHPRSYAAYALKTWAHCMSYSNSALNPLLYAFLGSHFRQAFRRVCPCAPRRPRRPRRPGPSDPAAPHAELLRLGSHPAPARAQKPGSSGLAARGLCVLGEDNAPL
Chain of Muscarinic acetylcholine receptor M1 (Homo sapiens) (P11229 whole entry, looked up): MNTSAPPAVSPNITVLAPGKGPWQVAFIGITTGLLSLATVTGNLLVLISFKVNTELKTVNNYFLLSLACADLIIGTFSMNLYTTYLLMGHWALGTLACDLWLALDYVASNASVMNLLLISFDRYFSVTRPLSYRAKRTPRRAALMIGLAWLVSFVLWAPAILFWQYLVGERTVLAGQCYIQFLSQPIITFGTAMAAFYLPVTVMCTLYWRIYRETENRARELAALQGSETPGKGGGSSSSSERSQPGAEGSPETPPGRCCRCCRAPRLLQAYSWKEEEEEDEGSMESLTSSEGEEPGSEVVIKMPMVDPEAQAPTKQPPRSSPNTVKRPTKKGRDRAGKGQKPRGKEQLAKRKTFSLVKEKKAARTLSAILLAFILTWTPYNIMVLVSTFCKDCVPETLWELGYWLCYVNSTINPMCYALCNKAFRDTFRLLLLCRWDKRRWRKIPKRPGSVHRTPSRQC
Chain of Gonadotropin-releasing hormone receptor (Homo sapiens) (P30968 whole entry, looked up): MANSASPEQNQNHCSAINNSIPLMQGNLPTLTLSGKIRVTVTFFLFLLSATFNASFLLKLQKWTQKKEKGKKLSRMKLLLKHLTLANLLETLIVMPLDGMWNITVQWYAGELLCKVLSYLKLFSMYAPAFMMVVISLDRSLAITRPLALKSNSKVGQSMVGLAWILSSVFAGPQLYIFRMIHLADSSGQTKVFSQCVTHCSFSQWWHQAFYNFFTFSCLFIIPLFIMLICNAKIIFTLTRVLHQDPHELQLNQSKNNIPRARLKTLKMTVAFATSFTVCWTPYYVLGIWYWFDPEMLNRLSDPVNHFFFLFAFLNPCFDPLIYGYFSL
Chain of 5-hydroxytryptamine receptor 2A (Homo sapiens) (P28223 whole entry, looked up): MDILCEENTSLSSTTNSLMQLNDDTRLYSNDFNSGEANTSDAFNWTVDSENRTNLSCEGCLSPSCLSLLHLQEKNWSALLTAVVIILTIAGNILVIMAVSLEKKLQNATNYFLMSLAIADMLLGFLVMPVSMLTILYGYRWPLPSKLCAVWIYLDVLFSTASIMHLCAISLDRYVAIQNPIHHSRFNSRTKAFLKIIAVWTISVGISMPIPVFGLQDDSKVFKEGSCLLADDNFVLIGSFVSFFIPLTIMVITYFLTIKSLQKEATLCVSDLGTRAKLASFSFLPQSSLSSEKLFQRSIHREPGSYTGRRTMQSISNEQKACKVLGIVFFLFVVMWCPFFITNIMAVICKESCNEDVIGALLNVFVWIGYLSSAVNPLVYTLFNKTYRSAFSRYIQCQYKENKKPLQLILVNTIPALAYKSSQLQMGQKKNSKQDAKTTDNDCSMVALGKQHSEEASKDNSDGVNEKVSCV

As to `O=C(CCCN1CCN(c2ccc(F)cc2)CC1)NC1c2ccccc2CSc2ccccc21` (configuration not stated), the Potency result in [1], in assay [2], in assay [3], in assay [4], in assay [5] and in assay [6] was “inactive” each time. In addition, the Potency entry in [7], in assay [8], in assay [9], in assay [10], in assay [11] and in assay [12] was “inactive” in each case. In addition, the Potency result in [14] is “inactive”. Besides, in assay [13], the Potency is 7.5 µM (active).

For the molecule `Cc1ccccc1C(=O)Nc1ccc(C(=O)N2CCCC(O)c3cc(Cl)ccc32)c(C)c1` (configuration not stated), the Potency entry in [1], in assay [2], in assay [3], in assay [4], in assay [5] and in assay [6] was “inactive” in each case. For the same molecule, the Potency result in [7], in assay [8], in assay [9], in assay [10], in assay [11] and in [15] was “inactive” throughout. In addition, the Potency result in assay [12], in assay [16], in assay [17], in assay [13], in assay [14] and in [18] was “inactive” each time.

Regarding `CCNC(=O)/C=C/c1cccc(Br)c1`, the Potency entry in assay [1], in [2], in assay [3], in [4], in [5] and in [6] was “inactive” throughout. The Potency entry in assay [7], in assay [8], in [9], in [10], in assay [15] and in assay [12] was “inactive” in each case. Further, the Potency result in assay [16], in assay [17], in assay [13], in assay [14] and in assay [18] was “inactive” in each case.

Turning to `Nc1ccc2ccccc2c1S(=O)(=O)O`, the Potency entry in [1], in [3], in assay [4], in [5], in assay [6] and in assay [7] was “inactive” each time. Also, the Potency result in assay [8], in [9], in [19], in [11], in assay [15] and in assay [12] was “inactive” in each case. The Potency entry in assay [16], in assay [17], in assay [13], in assay [14] and in assay [18] was “inactive” each time. For the same molecule, the Potency in [2] is 44.1 µM (active).

Regarding `O=C1OC(=O)c2cc(Oc3ccc4c(c3)C(=O)OC4=O)ccc21`, the Potency entry in assay [1], in assay [2], in [3], in assay [4], in [5] and in assay [6] was “inactive” in each case. Further, the Potency entry in assay [7], in assay [8], in assay [9], in [10], in assay [19] and in assay [11] was “inactive” each time. The Potency result in [15], in assay [12], in assay [16], in [17], in assay [13] and in assay [14] was “inactive” in each case. Further, the Potency result in [18] was “inactive”.

Take `CC(=O)OCC(=O)[C@@]1(O)[C@H](OC(C)=O)C[C@H]2[C@@H]3CCC4=CC(=O)C=C[C@]4(C)[C@@]3(F)[C@@H](O)C[C@@]21C`: the Potency result in assay [1], in [2], in assay [3], in [4], in assay [5] and in assay [6] was “inactive” each time. Further, the Potency result in assay [7], in [8], in assay [9], in [10], in assay [11] and in [12] was “inactive” in each case. Further, the Potency entry in assay [16], in [17], in assay [13], in assay [20], in [14] and in [18] was “inactive” throughout.

On to `CC(=O)c1ccc[nH]1`, for which the Potency entry in [1], in [2], in assay [3], in assay [4], in assay [5] and in assay [6] was “inactive” throughout. In addition, the Potency result in assay [7], in assay [8], in [9], in assay [10], in assay [19] and in [11] was “inactive” each time. In addition, the Potency result in assay [15], in assay [12], in assay [16], in assay [13], in assay [20] and in assay [18] was “inactive” in each case.
